Assay results: PubChem BioAssay (NCI)
The panel holds about 79,000 compounds, 15% with a hit somewhere; the sample as a whole holds those more often. No stated cut-off is given here; in the data, active means growth inhibition above about 70%; inactive means the rest.

Columns and labels:
[1] = NCI Yeast Anticancer Drug Screen. Data for the rad50 strain (AID 155);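 further: 0% = growth of vehicle-only cultures of the same strain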; conditions: S. cerevisiae rad50 strain growth inhibition; at 50.0 µM; active compounds read high
Summary of the method: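 Compounds were tested on a yeast strain with an engineered DNA damage repair alteration; the reported value is growth inhibition normalised to vehicle treatment.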

[2] = NCI Yeast Anticancer Drug Screen. Data for the mec2-1 strain (AID 157); conditions: S. cerevisiae mec2-1 strain, at 50.0 µM, active compounds read high
Summary of the method: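 Growth inhibition is read against vehicle-treated controls after compound exposure of the mec2-1 yeast strain, which is defective in DNA damage repair or cell cycle control.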

[3] = NCI Yeast Anticancer Drug Screen. Data for the sgs1 mgt1 strain (AID 161);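 further: 0% = growth of cultures given vehicle only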; conditions: S. cerevisiae sgs1 mgt1 strain, at 50.0 µM, active compounds read high
Summary of the method: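 Percent growth inhibition was derived by comparing compound-exposed mutant yeast with vehicle-exposed cultures. The strain carries alterations in DNA damage repair.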

[4] = NCI Yeast Anticancer Drug Screen. Data for the cln2 rad14 strain (AID 165);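 further: 0% = growth equal to vehicle treated cultures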; conditions: S. cerevisiae cln2 rad14 strain, at 50.0 µM, active compounds read high
Summary of the method: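 Growth inhibition, relative to vehicle-treated controls, is the read-out. The test organism is a yeast strain with defined genetic alterations, cln2 rad14.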

[5] = NCI Yeast Anticancer Drug Screen. Data for the bub3 strain (AID 167); conditions: S. cerevisiae bub3 mutant strain, at 50.0 µM, active compounds read high
Summary of the method: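 Growth of a checkpoint-deficient yeast mutant is measured after compound exposure. Values represent inhibition relative to vehicle.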

[6] = NCI Yeast Anticancer Drug Screen. Data for the mlh1 rad18 strain (AID 175); conditions: S. cerevisiae mlh1 rad18 strain growth inhibition; at 50.0 µM; active compounds read high
Summary of the method: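 Cells of a genetically altered yeast strain, deficient in DNA damage repair, were treated with compound. Their growth was then compared with that of vehicle-treated cultures to give inhibition.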

Measured: growth inhibition

NC1=NS(=O)(=O)Nc2nc(-c3ccc([N+](=O)[O-])o3)[nH]c21
inactive: [1] 50.5% | [2] -8.6% | [3] 26.1% | [4] 23.2% | [5] -2.7% | [6] 50.5%

COc1ccc2c(c1)N(CC(C)CN(C)C)c1ccccc1S2 (configuration not stated)
inactive: [1] 0.75% | [2] 25.7% | [3] -0.95% | [4] -3.75% | [5] 39.5% | [6] 11.4%

CC1(C)CC(=O)C(CC(C(=O)C(=O)Nc2cc(C(F)(F)F)ccc2Cl)C(=O)c2ccco2)C(=O)C1 (configuration not stated)
inactive: [1] -1.55% | [2] 30.1% | [3] 18.9% | [4] -22.4% | [5] 13% | [6] 19.1%

CC[N+](CC)(CC)CC(=O)c1ccc(Br)cc1
inactive: [1] 18.7% | [2] 12.7% | [3] 13.1% | [4] -0.35% | [5] 25% | [6] 8.2%

CCCCC(CCCC)c1ccccn1
inactive: [1] -15.1% | [2] -10.9% | [3] 8.15% | [4] -18.2% | [5] 8.85% | [6] -14.4%

CCOC(=O)NCC(Cl)(Cl)Cl
inactive: [1] -4.6% | [2] 0.25% | [3] -11.1% | [4] -51.4% | [5] 6.6% | [6] -6.7%

CC(c1ccccc1)C1OCC(CCCCO)O1 (configuration not stated)
inactive: [1] -7.9% | [2] -20.2% | [3] -10.7% | [4] 0.55% | [5] -15.1% | [6] -20.1%

CC(=O)Nc1ccc2c(Br)ccc3c2c1CC3
inactive: [1] 0.8% | [2] -1.55% | [3] 4.3% | [4] 0.6% | [5] 6.6% | [6] -4.45%

CSCCC(NC(=O)OC(C)(C)C)C(=O)NCCNc1ccc(NCCNC(=O)C(CCSC)NC(=O)OC(C)(C)C)c2c1C(=O)c1ccccc1C2=O (configuration not stated)
inactive: [1] 19.4% | [2] 7.9% | [3] -24.2% | [4] 3.85% | [5] -9.5% | [6] -43.3%

CCCCCCCCCCC#N
inactive: [1] 15.2% | [2] -8.4% | [3] -5.6% | [4] 14.6% | [5] 9.15% | [6] -17.6%

O=C1C=C(c2ccccc2)C(O)(c2ccccc2)/C1=C/C=C/c1ccccc1 (configuration not stated)
inactive: [1] -3.55% | [2] -14.1% | [3] 6.5% | [4] -12.2% | [5] -5.2% | [6] -8.35%

CC1C(C(=O)NCC(c2ccccc2)c2ccccc2)CC2CCCCN21 (configuration not stated)
inactive: [1] -15.5% | [2] -4.75% | [3] 13.2% | [4] -9.2% | [5] 11.2% | [6] 25.9%

CC(Sc1nc2ccccc2c(=O)[nH]1)c1ccccc1 (configuration not stated)
inactive: [1] 3.1% | [2] -1.85% | [3] 3.3% | [4] -21.8% | [5] 7.3% | [6] -6.7%

CC(=O)/C(C=Nc1c(C)n(C)n(-c2ccccc2)c1=O)=C(/C)O
inactive: [1] 24.6% | [2] 29% | [3] 28.1% | [4] 9.65% | [5] 24.9% | [6] 28.5%

O=C(Nc1cc(Cl)c(Cl)cc1Cl)OCc1ccc2c(c1)OCO2
inactive: [1] -12.1% | [2] -32.3% | [3] -14.4% | [4] 6.25% | [5] -25.2% | [6] -14.6%

C=CCNC(=S)Nc1cccc(C(C)OC(=O)NC(C)(C)C)c1 (configuration not stated)
inactive: [1] 1.2% | [2] 30.9% | [3] 36.2% | [4] -5.8% | [5] 33.8% | [6] 20.6%

O=C(N/C(=C\c1cc(Cl)ccc1Cl)c1nc2ccccc2[nH]1)c1ccccc1
inactive: [1] 50.2% | [2] 8.65% | [3] 31.9% | [4] 25% | [5] 43.9% | [6] 42.3%

O=C(Nc1ccc(S(=O)(=O)Nc2nccs2)cc1)c1cccnc1Nc1cccc(Cl)c1
inactive: [1] 36.6% | [2] 8.5% | [3] 22.2% | [4] 1.15% | [5] 13.4% | [6] 61.2%

Cc1nc(C#N)c(=N)n(CCCO)c1-c1ccccc1
inactive: [1] 7.2% | [2] -8.45% | [3] 10.3% | [4] -28.5% | [5] 16.4% | [6] 5.15%

CCOc1ccccc1N1C(=O)CSC1=S
inactive: [1] 15.2% | [2] 14.2% | [3] 51.2% | [4] -14% | [5] 48.9% | [6] 30.2%

COc1ccc(CC(=O)OCC2CCCO2)cc1OC (configuration not stated)
inactive: [1] -8.5% | [2] -1.25% | [3] 9.9% | [4] -20.6% | [5] 5.6% | [6] 4%

COc1ccc(C2=CN(S(=O)(=O)c3ccc(C)cc3)CCc3ccccc32)cc1
inactive: [1] -31.4% | [2] -10.9% | [3] -31.8% | [4] -59.8% | [5] -6.6% | [6] -23.7%

O=C(O)c1ccc(N2CCOCC2)cc1
inactive: [1] -20% | [2] -13.5% | [3] -15.4% | [4] -15.6% | [5] -9.3% | [6] 6.6%

O=C1OC(/C=C/c2ccccc2)=NC/1=C\c1ccccc1Cl
inactive: [1] 29.8% | [2] 15.4% | [3] 35% | [4] 21.6% | [5] 17.4% | [6] 20.4%

COc1ccc2nc3cc(Cl)ccc3c(NC(C)CCCN(C)C)c2n1 (configuration not stated)
inactive: [1] 44.8% | [2] 42.8% | [3] 64.2% | [4] 31.2% | [5] 46.3% | [6] 65%

COc1ccccc1C(=O)C1OC1c1ccc(Cl)cc1Cl (configuration not stated)
inactive: [1] 19.1% | [2] -9.7% | [3] -6.9% | [4] -32% | [5] 6.85% | [6] 5.05%

C/C(O)=C(/C=N/C(N)=S)C(N)=O
inactive: [1] -3.05% | [2] 14.2% | [3] 7.1% | [4] 22% | [5] 10.2% | [6] 15.5%

O=C(c1ccccc1)c1ccc2cccc3c2c1CC3
inactive: [1] 40.2% | [2] 14.6% | [3] 32.1% | [4] 20.8% | [5] 51.6% | [6] 34.4%

O=C1CSC(c2ccc([N+](=O)[O-])cc2)N1c1nncs1 (configuration not stated)
inactive: [1] -10.9% | [2] -6.8% | [3] 7.25% | [4] -2.65% | [5] -8.7% | [6] 0.55%

CCN(CC)C(=O)NCCCCCCNC(=O)N(CC)CC
inactive: [1] -20.2% | [2] -36.8% | [3] -27.8% | [4] -20% | [5] -29.2% | [6] -23.6%

Clc1nnc(Cl)c2ncccc12
inactive: [1] 3.6% | [2] 8.3% | [3] -3.6% | [4] -2.95% | [5] -3% | [6] -1.75%

CN(C)C12CCCCCC1S(=O)(=O)C2 (configuration not stated)
inactive: [1] -0.05% | [2] -20.1% | [3] 0.85% | [4] -17.6% | [5] -22.4% | [6] 3.45%

CC(=O)[O-].Cc1ccnc(NS(=O)(=O)c2ccc(N=Cc3ccccc3[O-])cc2)n1.Cc1ccnc(NS(=O)(=O)c2ccc(N=Cc3ccccc3[O-])cc2)n1.[Cu+2]
inactive: [1] 9% | [2] 2% | [3] 2.6% | [4] 19.1% | [5] 11.1% | [6] 34.4%

COC(=O)C(=O)C(C(=O)C(=O)Nc1cccc(OC)c1)c1nc2ccc(Cl)cc2[nH]c1=O (configuration not stated)
inactive: [1] 21.1% | [2] -1.2% | [3] -8.25% | [4] -10.2% | [5] -35.1% | [6] -25.6%

O=C1c2ccccc2C(=O)c2cc(N=Nc3c(O)ccc4ccccc34)ccc21
inactive: [1] 2.05% | [2] 35.9% | [3] -6% | [4] 4.25% | [5] 2.7% | [6] 2.1%

C[N+](C)(CCO)CCO
inactive: [1] 3.15% | [2] -8% | [3] -8.5% | [4] 14.8% | [5] 0.85% | [6] 13.1%

COc1cccc(OC(=O)Nc2ccccc2)c1
inactive: [1] 2.6% | [2] -10.6% | [3] -9.85% | [4] -41.3% | [5] -20.6% | [6] 3.25%

Cn1c(=O)c2c(nc(C(c3ccccc3)c3ccccc3)n2C)n(C)c1=O
inactive: [1] -11.3% | [2] -25.5% | [3] -3.55% | [4] -33.5% | [5] 6.25% | [6] -18.6%

C[N+]1(CCC(/C=C/c2ccc([N+](=O)[O-])cc2)=N\O)CCOCC1
inactive: [1] 17.3% | [2] -0.9% | [3] 14.8% | [4] -6.55% | [5] 1.05% | [6] 46.5%

CC12CC(c3ccccc3)C(C)(C(c3ccccc3)=C1c1ccccc1)C2(O)c1ccccc1 (configuration not stated)
inactive: [1] -2.85% | [2] 0.1% | [3] 12.7% | [4] -13.3% | [5] -2.45% | [6] 13.4%

CC(=O)OCCCC(CCCOC(C)=O)OC(C)=O
inactive: [1] -7.7% | [2] -6.85% | [3] 12.2% | [4] -12.8% | [5] 5.25% | [6] 29.2%

O=c1[nH]cc(S)c(=O)[nH]1
inactive: [1] 15.8% | [2] -28.4% | [3] -15.4% | [4] -9.35% | [5] -9.7% | [6] -0.35%
